Test results from PubChem BioAssay (EPA / NIEHS).
Values joined by “and” are separate entries in the source; they are usually repeats but may differ in a detail not shown here. Identical values can stand only once. Active and inactive are the calls of the source. How the source made its calls: active means hit-call score of the fitted dose curve at least 0.9, where 1 is the maximum; inactive means score below 0.9.

read-out: E-selectin (Homo sapiens) (UniProt P16581); assay: BSK_LPS_Eselectin: BioMAP Diversity Plus: LPS Assay for Eselectin Biomarker Activity (AID 2283077); details: primary human HUVEC with PBMC; actives raise or lower the signal
Experimental: BSK_LPS is a cell-based, multiplexed-readout assay that uses umbilical vein endothelium and peripheral blood mononuclear cells, a human vascular primary cell co-culture, with measurements taken at 24 hours after chemical dosing in a 96-well plate.BSK_LPS_Eselectin is an assay component measured in the BSK_LPS assay. It measures E-selectin antibody related to regulation of gene expression using ELISA technology.Data from the assay component BSK_LPS_Eselectin was analyzed into 1 assay endpoint. This assay endpoint, BSK_LPS_Eselectin, was analyzed with bidirectional fitting relative to DMSO as the negative control and baseline of activity. Using a type of binding reporter, gain or loss-of-signal activity can be used to understand changes in the signaling as they relate to the gene SELE. Furthermore, this assay endpoint can be referred to as a primary readout, because this assay has produced multiple assay endpoints where this one serves a signaling function. To generalize the intended target to other relatable targets, this assay endpoint is annotated to the cell adhesion molecules intended target family, where the subfamily is selectins.
The levels of cell surface (or secreted, indicated by the prefix "s") biomarker endpoints were measured by ELISA. Overt cytotoxicity to cells in confluent adherent cultures (all systems other than the BT system) was assessed by measuring total protein levels using sulforhodamine B (SRB) staining in parallel cultures at the time of biomarker measurements, indicated as SRB endpoints. For proliferation assays for adherent cell types, individual cell types are cultured at sub-confluence and relative cell numbers quantified by SRB staining at time points optimized for each system (48 h: 3C and CASM3C systems; 72 h: BT and HDF3CGF systems; 96 h: SAg system). SRB was performed by staining cells with 0.1% SRB after fixation with 10% TCA and reading wells at 560 nm.Viability and proliferation of PBMC (T cells) was quantified by Alamar Blue reduction for the SAg and BT systems. For PBMC viability (referred to as PBMC Cytotoxicity within the assay endpoint names), cells were plated (75,000/well in a 96-well plate) and then chemical samples added for 1 h before addition of activators, SEB and TSST-1 (20 ng/mL final concentration each). Cells were incubated for 90 h. Then, Alamar Blue (20 uL/well) (Invitrogen, Cat DAL1100) was added for 6 h, and the plates were read with a fluorescence microplate reader at 546/580 nm (excitation/emission). For PBMC proliferation, cells were plated and activated as above but incubated for only 16 h prior to addition of Alamar Blue. Plates were read after 6 h.

Chain of E-selectin (Homo sapiens) (P16581 whole entry, looked up): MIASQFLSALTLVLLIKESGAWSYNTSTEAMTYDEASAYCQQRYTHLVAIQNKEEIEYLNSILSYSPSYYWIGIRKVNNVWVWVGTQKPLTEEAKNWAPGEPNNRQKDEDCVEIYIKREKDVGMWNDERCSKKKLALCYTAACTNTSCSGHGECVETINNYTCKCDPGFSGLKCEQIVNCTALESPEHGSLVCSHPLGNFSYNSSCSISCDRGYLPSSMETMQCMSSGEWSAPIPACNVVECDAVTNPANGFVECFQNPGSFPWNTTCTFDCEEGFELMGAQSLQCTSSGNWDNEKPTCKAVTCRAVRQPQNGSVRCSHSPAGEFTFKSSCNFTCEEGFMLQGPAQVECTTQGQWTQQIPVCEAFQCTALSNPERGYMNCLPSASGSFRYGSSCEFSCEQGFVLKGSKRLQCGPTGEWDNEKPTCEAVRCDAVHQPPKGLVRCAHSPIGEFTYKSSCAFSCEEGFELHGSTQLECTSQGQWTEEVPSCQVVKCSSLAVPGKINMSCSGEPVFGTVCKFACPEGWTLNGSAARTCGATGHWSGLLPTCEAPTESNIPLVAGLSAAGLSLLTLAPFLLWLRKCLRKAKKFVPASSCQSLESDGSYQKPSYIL

| Structure (SMILES) | outcome | AC50 |
| --- | --- | --- |
| Cc1cc(C2CC2)nc(Nc2ccccc2)n1 | inactive | – |
| CC(C)[C@H](C(=O)O[C@H](C#N)c1cccc(Oc2ccccc2)c1)c1ccc(Cl)cc1 | – | 7.16 µM (active) |
| CN(C)C(=O)Nc1cccc(C(F)(F)F)c1 | inactive | – |
| O=c1ccc(=O)[nH][nH]1 | inactive | – |
| CCOP(=O)(NC(C)C)Oc1ccc(SC)c(C)c1 (stereo not given) | inactive | – |
| Nc1nc(N)nc(NC2CC2)n1 | inactive | – |
| CSc1nc(NC(C)C)nc(NC(C)C)n1 | inactive | – |
| CC1(C(=O)Nc2ccc(O)c(Cl)c2Cl)CCCCC1 | – | 16.4 µM (active) |
| CC(COc1ccc(Oc2ccccc2)cc1)Oc1ccccn1 (stereo not given) | inactive | – |
| CN(C)NC(=O)CCC(=O)O | inactive | – |
| CCOP(=S)(OCC)SCCSCC | inactive | – |
| CCOP(=O)(OCC)Oc1cc(C)nc(C(C)C)n1 | inactive | – |
| S=C1NCCN1 | inactive | – |
| CN1COCN(Cc2cnc(Cl)s2)C1=N[N+](=O)[O-] | inactive | – |
| CC1=NNC(=O)N(/N=C/c2cccnc2)C1 | inactive | – |
| CCOP(=S)(Oc1cnc(C(C)(C)C)nc1)OC(C)C (stereo not given) | – | 30.9 µM (active) |
| C[N+]1(C)CCCCC1 | inactive | – |
| CCOP(=S)(OCC)Oc1ccc([N+](=O)[O-])cc1 | inactive | – |
| Cc1ccn2nc(S(=O)(=O)Nc3c(F)cccc3F)nc2n1 | inactive | – |
| O=[N+]([O-])c1cc(C(F)(F)F)c(Cl)c([N+](=O)[O-])c1Nc1ncc(C(F)(F)F)cc1Cl | – | 1.55 µM (active) and 3.22 µM (active) |

| Structure (SMILES) | outcome | AC50 |
| --- | --- | --- |
| COP(=O)(NC(C)=O)SC (stereo not given) | inactive | – |
| COc1cc(OC)nc(Sc2cccc(Cl)c2C(=O)O)n1 | inactive | – |
| CCOC(=O)COc1cc(-c2nn(C)c(OC(F)F)c2Cl)c(F)cc1Cl | inactive | – |
| C#CCC1=C(C)C(OC(=O)C2C(C=C(C)C)C2(C)C)CC1=O (stereo not given) | – | 28.4 µM (active) |
| CNC(=O)ON=C(SC)C(=O)N(C)C | inactive | – |
| CN(C)[C@@H]1C(=O)C(C(N)=O)=C(O)[C@@]2(O)C(=O)C3=C(O)c4c(O)cccc4[C@@](C)(O)[C@H]3[C@H](O)[C@@H]12 | inactive | – |
| CCCCSP(=O)(SCCCC)SCCCC | – | 32.6 µM (active) |
| CCc1cccc(C)c1N(C(=O)CCl)C(C)COC (stereo not given) | inactive | – |
| CCc1cnc(C2=NC(C)(C(C)C)C(=O)N2)c(C(=O)O)c1 (stereo not given) | inactive | – |
| CCCSP(=O)(OCC)SCCC | inactive | – |
| Nc1c(Cl)cc([N+](=O)[O-])cc1Cl | inactive | – |
| CCOP(=O)(SC(C)CC)N1CCSC1=O (stereo not given) | inactive | – |
| CCCSP(=O)(OCC)Oc1ccc(Br)cc1Cl (stereo not given) | inactive | – |
| CC(Oc1cccc(Cl)c1)C(=O)O (stereo not given) | inactive | – |
| CC(C)=CC1C(C(=O)OCN2C(=O)C3=C(CCCC3)C2=O)C1(C)C (stereo not given) | – | 35.1 µM (active) |
| CNC(=O)ON=C(C)SC | inactive | – |
| CCCCOC(=O)c1ccccc1C(=O)O | inactive | – |
| COP(=O)(OC)OC(Br)C(Cl)(Cl)Br (stereo not given) | – | 32.3 µM (active) |
| CCOC(=O)CC(SP(=O)(OC)OC)C(=O)OCC (stereo not given) | – | 2.5 µM (active) |
| C#CC(C)(C)NC(=O)c1cc(Cl)cc(Cl)c1 | inactive | – |
